Data published in PubChem BioAssay.
Unmarked numbers belong to inactive results. For some assays here: Entries with a potency or affinity are not part of this list. Activity calls are given as the source filed them. Unless noted, how the calls were made is not given here.

Columns and labels:
[1] = antimalarial activity against Dd2 strain (AID 2302;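 active means growth inhibition above 50% at the single 2 µM test dose, taken to imply half-maximal potency below 2 µM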;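 further: 0% = DMSO untreated growth and 100% = chloroquine plus artemisinin killed control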); conditions: P. falciparum Dd2 in RBCs, LDH growth readout, 72 h; at 2 µM; stronger effect = higher value
[2] = human hepatoma cell viability loss – ATP luminescence, cytotoxicity control for P. falciparum antimalarial project, primary screen (AID 2303;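 active means inhibition above 50%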;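 further: 0% = DMSO wells and 100% = digitonin-killed cells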); conditions: HepG2 viability, 24-48 h, at 10 µM, stronger effect = higher value
[3] = molecular target: L-lactate dehydrogenase (Plasmodium falciparum (isolate CDC / Honduras)) (UniProt Q27743); assay: PfLDH activity inhibition – cell lysate, 3D7 strain, counter-screen for P. falciparum growth inhibition project (AID 2304);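 further: 0% = vehicle and 100% = reference inhibitor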; conditions: P. falciparum 3D7 crude extract, LDH APAD/NBT absorbance; at 2 µM; stronger effect = higher value
Chain of L-lactate dehydrogenase (Plasmodium falciparum (isolate CDC / Honduras)) (Q27743 whole entry, looked up): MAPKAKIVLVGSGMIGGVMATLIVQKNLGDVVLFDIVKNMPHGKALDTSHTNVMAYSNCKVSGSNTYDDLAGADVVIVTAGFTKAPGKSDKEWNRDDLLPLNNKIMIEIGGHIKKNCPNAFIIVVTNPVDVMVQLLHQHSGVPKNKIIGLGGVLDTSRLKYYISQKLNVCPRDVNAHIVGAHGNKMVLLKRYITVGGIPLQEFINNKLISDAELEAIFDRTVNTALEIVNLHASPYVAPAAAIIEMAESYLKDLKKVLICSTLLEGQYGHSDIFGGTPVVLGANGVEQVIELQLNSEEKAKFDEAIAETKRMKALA

[4] = inhibition of 3D7 malaria parasite growth – strain 3D7 (AID 2306);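 further: 0% = DMSO wells and 100% = chloroquine plus artemisinin control wells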; conditions: P. falciparum 3D7 erythrocytic growth, LDH absorbance, 72 h; at 2 µM; stronger effect = higher value
[5] = molecular target: Calcium-dependent protein kinase 1 (Plasmodium falciparum (isolate 3D7)) (UniProt P62344); assay: PfCDPK1 kinase inhibitors, biochemical, TCAMS library (AID 1159585; cut-off not given, nearly all actives have IC50 up to about 0.98 µM;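 further: inhibitors leave more ATP so luminescence rises with inhibition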); conditions: recombinant PfCDPK1, Kinase-Glo ATP depletion luminescence
Chain of Calcium-dependent protein kinase 1 (Plasmodium falciparum (isolate 3D7)) (P62344 whole entry, looked up): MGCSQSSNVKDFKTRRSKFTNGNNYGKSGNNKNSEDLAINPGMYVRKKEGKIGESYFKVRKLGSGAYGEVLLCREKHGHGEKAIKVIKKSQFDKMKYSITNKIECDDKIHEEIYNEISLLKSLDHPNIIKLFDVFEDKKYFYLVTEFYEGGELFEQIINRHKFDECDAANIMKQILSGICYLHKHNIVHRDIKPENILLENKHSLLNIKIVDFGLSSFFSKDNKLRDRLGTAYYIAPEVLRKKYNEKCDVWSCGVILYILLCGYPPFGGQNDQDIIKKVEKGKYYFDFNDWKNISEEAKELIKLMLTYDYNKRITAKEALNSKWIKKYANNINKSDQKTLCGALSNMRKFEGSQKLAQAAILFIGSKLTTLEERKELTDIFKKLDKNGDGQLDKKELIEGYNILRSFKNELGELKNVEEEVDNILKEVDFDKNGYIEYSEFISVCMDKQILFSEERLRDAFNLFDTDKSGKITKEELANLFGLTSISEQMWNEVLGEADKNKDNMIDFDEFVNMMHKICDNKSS

[6] = molecular target: Plasmodium falciparum protein kinase 6 (PK6, PF3D7_1337100) (UniProt Q8IDW1); assay: PfPK6 kinase inhibitors, biochemical, TCAMS library (AID 1159586); conditions: recombinant PfPK6, Kinase-Glo ATP depletion luminescence
Chain of Plasmodium falciparum protein kinase 6 (PK6, PF3D7_1337100) (Q8IDW1 1-305): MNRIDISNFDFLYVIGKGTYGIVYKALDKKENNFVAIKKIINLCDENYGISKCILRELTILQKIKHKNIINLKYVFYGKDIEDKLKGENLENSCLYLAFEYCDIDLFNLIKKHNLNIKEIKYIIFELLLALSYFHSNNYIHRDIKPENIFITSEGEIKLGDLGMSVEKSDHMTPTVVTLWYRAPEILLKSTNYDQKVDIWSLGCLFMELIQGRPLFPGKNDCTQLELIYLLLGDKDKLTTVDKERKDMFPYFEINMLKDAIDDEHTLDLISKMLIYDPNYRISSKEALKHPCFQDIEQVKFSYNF

[7] = molecular target: Protein kinase 7 (PK7), Plasmodium falciparum 3D7 (PF3D7_0213400) (UniProt Q7YTF7); assay: inhibition of Plasmodium PK7 catalytic activity – biochemical, TCAMS antimalarial set, Kinase-Glo luminescence (AID 1159587); conditions: recombinant PfPK7, Kinase-Glo ATP depletion luminescence
Chain of Protein kinase 7 (PK7), Plasmodium falciparum 3D7 (PF3D7_0213400) (Q7YTF7 1-343): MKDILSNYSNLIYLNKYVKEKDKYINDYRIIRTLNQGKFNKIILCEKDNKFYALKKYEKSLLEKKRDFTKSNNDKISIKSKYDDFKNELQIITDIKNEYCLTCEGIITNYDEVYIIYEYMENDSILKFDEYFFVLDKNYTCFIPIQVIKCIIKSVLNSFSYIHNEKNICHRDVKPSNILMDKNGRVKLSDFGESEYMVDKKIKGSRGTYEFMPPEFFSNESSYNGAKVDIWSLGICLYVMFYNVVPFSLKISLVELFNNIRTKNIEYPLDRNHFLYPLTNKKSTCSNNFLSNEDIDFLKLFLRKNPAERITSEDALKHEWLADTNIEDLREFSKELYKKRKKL

[8] = molecular target: Calcium-dependent protein kinase 4 (Plasmodium falciparum (isolate 3D7)) (UniProt Q8IBS5); assay: PfCDPK4 kinase inhibitors, biochemical, TCAMS library (AID 1159588; cut-off not given, nearly all actives have IC50 up to about 0.91 µM); conditions: recombinant PfCDPK4, Kinase-Glo ATP depletion luminescence
Chain of Calcium-dependent protein kinase 4 (Plasmodium falciparum (isolate 3D7)) (Q8IBS5 whole entry, looked up): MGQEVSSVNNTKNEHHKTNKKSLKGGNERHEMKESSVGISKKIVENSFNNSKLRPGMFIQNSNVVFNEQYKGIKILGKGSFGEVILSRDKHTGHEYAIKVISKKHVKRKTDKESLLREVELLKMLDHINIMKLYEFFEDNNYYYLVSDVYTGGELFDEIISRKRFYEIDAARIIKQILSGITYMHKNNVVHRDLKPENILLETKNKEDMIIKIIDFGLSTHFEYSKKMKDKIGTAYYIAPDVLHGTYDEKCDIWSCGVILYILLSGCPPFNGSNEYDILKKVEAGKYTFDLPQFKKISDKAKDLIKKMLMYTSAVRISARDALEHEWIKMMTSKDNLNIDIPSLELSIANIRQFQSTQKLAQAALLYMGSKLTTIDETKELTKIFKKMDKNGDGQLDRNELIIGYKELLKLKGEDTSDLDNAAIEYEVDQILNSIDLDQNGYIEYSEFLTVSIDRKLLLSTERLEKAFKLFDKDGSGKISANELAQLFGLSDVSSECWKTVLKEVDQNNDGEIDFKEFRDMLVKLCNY

Structure (SMILES)	growth inhibition [1]	inhibition [2]	inhibition [3] [%]	growth inhibition [4]	outcome [5]	outcome [6]	outcome [7]	outcome [8]
CC(C)(C)c1ccc(C(=O)Nc2ccc(NC(=O)c3ccc([N+](=O)[O-])o3)cc2)cc1	4%	-2%	2	81% (active)	inactive	inactive	inactive	inactive
COc1ccc(/C=C/c2ccc(-c3c(C)[nH]c(C)c(Cl)c3=O)cc2)cc1OC	96% (active)	12%	-8	97% (active)	inactive	inactive	inactive	inactive
NC(N)=Nc1nc(-c2cccc(NC(=O)C(F)(F)F)c2)cs1	24%	-4%	-2	94% (active)	inactive	inactive	inactive	inactive
CN(C)CCCNc1c2ccccc2nc2ccccc12	4%	31%	-3	91% (active)	inactive	inactive	inactive	inactive
COc1cc(CN2CCC(CO)(Cc3cccc(C(F)(F)F)c3)CC2)c(Cl)cc1O	64% (active)	12%	6	99% (active)	inactive	inactive	inactive	inactive
CN1CC[C@@H](Oc2cc(CNC(=O)c3ccc(-c4ccc(Cl)cc4)s3)ccc2C(F)(F)F)C1	64% (active)	40%	2	93% (active)	inactive	inactive	inactive	inactive
Clc1ccc2c(N3CCCNCC3)ccnc2c1	99% (active)	11%	-1	100% (active)	inactive	inactive	inactive	inactive
CCc1ccccc1N1CCN(CCCC(=O)c2ccc(NC(=O)c3ccc(Cl)cc3)cc2)CC1	4%	17%	7	90% (active)	inactive	inactive	inactive	inactive
CN1CCN(CCNc2c3ccccc3nc3c2ccc2ccccc23)CC1	66% (active)	76% (active)	-6	101% (active)	inactive	inactive	inactive	inactive
Cc1ccc(Nc2nc(C)cc(N3CCN(c4ccccc4)CC3)n2)cc1	72% (active)	4%	3	93% (active)	inactive	inactive	inactive	inactive
CCN1CCC(N2CCC(C(=O)Nc3cccc(-c4cccc(Cl)c4)c3)CC2)CC1	82% (active)	54% (active)	-1	91% (active)	inactive	inactive	inactive	inactive
Cc1cc(Nc2cccc(C(F)(F)F)c2)nc2ccc(NC(=O)c3ccc(=O)[nH]c3)cc12	60% (active)	21%	0	101% (active)	inactive	inactive	inactive	inactive
Cc1cccc(-n2nc(C)c3c2NC(=O)CC3C(=O)c2ccc(Cl)s2)c1 (stereo not given)	85% (active)	13%	-1	92% (active)	inactive	inactive	inactive	inactive
COc1cccc2c(NN=Cc3cccc(Cl)c3)ccnc12	77% (active)	19%	6	101% (active)	inactive	inactive	inactive	inactive
CN1CCCN(Cc2ccc(-c3ccc(NC(=O)c4cccc(C#N)c4)cc3)cc2)CC1	67% (active)	46%	-8	97% (active)	inactive	inactive	inactive	inactive
NC(=O)c1ccc(-n2cnc3cc(F)ccc32)cc1OCc1ccccc1C(F)(F)F (tested in a mixture with another compound)	93% (active)	55% (active)	3	97% (active)	inactive	inactive	inactive	inactive
CCCCCCNc1cc(C)nc(/N=C(\N)Nc2cccc(C(F)(F)F)c2)n1	100% (active)	44%	-2	100% (active)	inactive	inactive	inactive	inactive
O=C(Nc1ccc(F)c(C(F)(F)F)c1)N[C@H]1CCN(CCCCCNC(=O)[C@@H]2C[C@H]2c2ccc(Cl)c(Cl)c2)C1	0%	46%	7	90% (active)	inactive	inactive	inactive	inactive
CC(C)c1sc(N2CCN(C)CC2)nc1C(=O)Nc1cccc2c1CCCC2	50% (active)	3%	-1	98% (active)	inactive	inactive	inactive	inactive
CCn1c(Sc2ccc(C#N)c([N+](=O)[O-])c2)nnc1-c1ccc(Cl)cc1	93% (active)	0%	6	97% (active)	inactive	inactive	inactive	inactive

Structure (SMILES)	growth inhibition [1]	inhibition [2]	inhibition [3] [%]	growth inhibition [4]	outcome [5]	outcome [6]	outcome [7]	outcome [8]
Cc1cccc2[nH]c(-c3ccc(-c4ccc(NC(=O)Nc5ccc(Cl)c(Cl)c5)cc4)s3)nc12	101% (active)	100% (active)	0	101% (active)	inactive	inactive	inactive	inactive
CC(=O)Nc1ccc(C(=O)Nc2cccc(-c3cccc(-c4nc5ccc(F)cc5[nH]4)c3)c2)cn1	98% (active)	-5%	1	99% (active)	inactive	inactive	inactive	inactive
CN1CCC(N2CCN(Cc3ccc(-c4cccc(-c5nc6ccccc6[nH]5)c4)cc3)CC2)CC1	100% (active)	48%	-1	99% (active)	inactive	inactive	inactive	inactive
O=S(=O)(Nc1ccc(CCN2CCC(N3CCCCC3)CC2)cc1)c1ccc2ccccc2c1	80% (active)	44%	-2	101% (active)	inactive	inactive	inactive	inactive
OCCN1CCN(C(=S)Nc2ccccc2)CC1	7%	6%	2	97% (active)	inactive	inactive	inactive	inactive
Cc1ncc([N+](=O)[O-])n1CCOC(=O)NC(NCC1COc2ccccc2O1)C(Cl)(Cl)Cl (stereo not given)	78% (active)	-9%	-4	101% (active)	inactive	inactive	inactive	inactive
C=Cc1sc(CNCCCNc2cc(=O)c3ccccc3[nH]2)c(C)c1Br	35%	-5%	-6	94% (active)	inactive	inactive	inactive	inactive
C[C@@H]1CN(c2cccc3c2nc(-c2cncc(C#N)c2)n3CCNCc2ccccc2)C[C@H](C)O1	9%	-5%	5	83% (active)	inactive	inactive	inactive	inactive
COc1ccc(S(=O)(=O)N2CCCc3ccc(Br)cc32)cc1N1CCN(C(=O)C(Cl)(Cl)Cl)CC1	93% (active)	23%	2	97% (active)	inactive	inactive	inactive	inactive
CCC(C)Oc1ccc(CCCON2C(N)=NC(N)=NC2(C)C)cc1 (stereo not given)	95% (active)	65% (active)	-8	92% (active)	inactive	inactive	inactive	inactive
Cc1cc(NCc2ccccc2)nc(NCc2ccccc2)n1	18%	21%	5	91% (active)	inactive	inactive	inactive	inactive
CC(C)Cn1cc(C2CCN(CCN3CCC(CNC(=O)c4ccc(NC(=O)c5ccc(Cl)cc5)cc4)CC3)CC2)c2ccccc21	99% (active)	28%	-2	101% (active)	inactive	inactive	inactive	inactive
Cc1cc(-c2ccc(S(=O)(=O)Nc3cc4c(cc3OC(C)C)CCN(C)CC4)cc2)ccc1Cl	19%	33%	-1	90% (active)	inactive	inactive	inactive	inactive
C(=NNc1cc(-c2ccccc2)nc2ccccc12)c1cccnc1	13%	23%	-1	87% (active)	inactive	inactive	inactive	inactive
Cc1ccccc1C1CCN(C2CCC(NC(=O)c3ccc(-c4cccs4)s3)CC2)CC1 (stereo not given)	54% (active)	58% (active)	-2	101% (active)	inactive	inactive	inactive	inactive
O=C(Nc1cccc(-c2csc(-c3nc4ccccc4[nH]3)c2)c1)c1cccnc1	45%	18%	-5	98% (active)	inactive	inactive	inactive	inactive
O=C(Nc1ccc(-c2ccc(-c3nc4ccccc4[nH]3)s2)cc1)Nc1ccsc1	54% (active)	25%	5	100% (active)	inactive	inactive	inactive	inactive
Cc1cc2c(NC(=O)NC3CCN(Cc4ccc(Cl)c(Cl)c4)CC3)cccc2cn1	41%	11%	-2	100% (active)	inactive	inactive	inactive	inactive
CC(=O)N/N=C/[C@H](CCc1ccccc1)NC(=O)[C@H](CC(C)C)NC(=O)c1ccc(F)cc1	86% (active)	2%	-4	95% (active)	inactive	inactive	inactive	inactive
O=C(COc1ccc(F)cc1)NC1CCN(c2ccnc3cc(Cl)ccc23)C1 (stereo not given)	100% (active)	24%	-1	102% (active)	inactive	inactive	inactive	inactive
